Experimental data as given in the supplement of paper PMC7411054.
Counter-ions that a name gives are not always drawn.

Columns and labels:
Experiment in all cases: phenotypically active (imaging signature differs from DMSO and reproducible) at any of 0.3-9 uM (binary (1 = active, 0 = inactive)); higher = active
Conditions in all cases: treatment time: 24 h
[1] = system: A549-ACTB-RAB5A
Summary of the method: (§1)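 Cells from fifteen gene-edited reporter lines (A549, HepG2 and WPMY1) were treated for 24 h at 0.3, 1, 3 or 9 µM and imaged live, four wells per condition. Features were normalised per well to solvent control wells. A condition deviated if ≥3 of 4 wells passed the 95th percentile of control Euclidean distances and was reproducible if its median replicate Pearson correlation beat the 95th percentile of non-replicates; phenotypic activity needed both.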

[2] = system: A549-CANX-COX4
Summary of the method: as §1

[3] = system: A549-GM130-SQSTM1
Summary of the method: as §1

[4] = system: A549-TP53BP1-CLTA
Summary of the method: as §1

[5] = system: A549-TUBA1B-RELA
Summary of the method: as §1

[6] = system: HepG2-ACTB-RAB5A
Summary of the method: as §1

[7] = system: HepG2-CANX-COX4
Summary of the method: as §1

[8] = system: HepG2-GM130-SQSTM1
Summary of the method: as §1

[9] = system: HepG2-TP53BP1-CLTA
Summary of the method: as §1

[10] = system: HepG2-TUBA1B-RELA
Summary of the method: as §1

[11] = system: WPMY1-ACTB-RAB5A
Summary of the method: as §1

[12] = system: WPMY1-CANX-COX4
Summary of the method: as §1

[13] = system: WPMY1-GM130-SQSTM1
Summary of the method: as §1

[14] = system: WPMY1-TP53BP1-CLTA
Summary of the method: as §1

[15] = system: WPMY1-TUBA1B-RELA
Summary of the method: as §1

Measured: phenotypically active

CC1=C(O)C(=O)[C@@H]2O[C@@H]2C1=O [(-)-Terreic acid]
inactive: [1] 0 | [2] 0 | [3] 0 | [4] 0 | [5] 0 | [6] 0 | [7] 0 | [8] 0 | [9] 0 | [10] 0 | [11] 0 | [12] 0 | [13] 0 | [14] 0 | [15] 0

COc1ccc2c(c1OC)C(=O)O[C@@H]2[C@H]1c2cc3c(cc2CCN1C)OCO3 [Hydrastine]
inactive: [1] 0 | [2] 0 | [3] 0 | [4] 0 | [5] 0 | [6] 0 | [7] 0 | [8] 0 | [9] 0 | [10] 0 | [11] 0 | [12] 0 | [13] 0 | [14] 0 | [15] 0

COC1=CC(=O)O[C@@H](/C=C/c2ccccc2)C1 [Kawain]
inactive: [1] 0 | [2] 0 | [3] 0 | [4] 0 | [5] 0 | [6] 0 | [7] 0 | [8] 0 | [9] 0 | [10] 0 | [11] 0 | [12] 0 | [13] 0 | [14] 0 | [15] 0

C/C=C1\CN2CC[C@]34c5cc(OC)ccc5N5C(=O)C(O)OC[C@@H]([C@H]53)[C@H]1C[C@H]24 (stereo not given in full) [10-Methoxy-o-demethyltsilanine]
inactive: [1] 0 | [2] 0 | [3] 0 | [4] 0 | [5] 0 | [6] 0 | [7] 0 | [8] 0 | [9] 0 | [10] 0 | [11] 0 | [12] 0 | [13] 0 | [14] 0 | [15] 0

COc1ccc2c3c1O[C@H]1C(=O)CC[C@@]4(O)[C@@H](C2)N(C)CC[C@]314 [oxycodone]
inactive: [1] 0 | [2] 0 | [3] 0 | [4] 0 | [5] 0 | [6] 0 | [7] 0 | [8] 0 | [9] 0 | [10] 0 | [11] 0 | [12] 0 | [13] 0 | [14] 0 | [15] 0

CCN1C[C@@]2(COC)C3[C@@H](OC)[C@H]4[C@H]1C3([C@@H]1C[C@@]3(O)[C@H](OC(=O)c5ccccc5)[C@@H]1[C@]4(OC(C)=O)[C@@H](O)[C@@H]3OC)[C@H](OC)C[C@H]2O [Aconitine]
inactive: [1] 0 | [2] 0 | [3] 0 | [4] 0 | [5] 0 | [6] 0 | [7] 0 | [8] 0 | [9] 0 | [10] 0 | [11] 0 | [12] 0 | [13] 0 | [14] 0 | [15] 0

NC(=S)N/N=C/c1coc2ccccc2c1=O
inactive: [1] 0 | [2] 0 | [3] 0 | [4] 0 | [5] 0 | [6] 0 | [7] 0 | [8] 0 | [9] 0 | [10] 0 | [11] 0 | [12] 0 | [13] 0 | [14] 0 | [15] 0

CC(C)NCC(O)c1ccc(N)c(C#N)c1 (stereo not given) [Cimaterol]
inactive: [1] 0 | [2] 0 | [3] 0 | [4] 0 | [5] 0 | [6] 0 | [7] 0 | [8] 0 | [9] 0 | [10] 0 | [11] 0 | [12] 0 | [13] 0 | [14] 0 | [15] 0

CN1C(CC(O)c2ccccc2)CCCC1CC(O)c1ccccc1 (stereo not given) [Lobelanidine hydrochloride]
inactive: [1] 0 | [2] 0 | [3] 0 | [4] 0 | [5] 0 | [6] 0 | [7] 0 | [8] 0 | [9] 0 | [10] 0 | [11] 0 | [12] 0 | [13] 0 | [14] 0 | [15] 0

CO[C@H]1C=C2CCN(C)[C@H]2[C@@H]2c3cc4c(cc3[C@@H](O)O[C@@H]21)OCO4 [Unsevine]
inactive: [1] 0 | [2] 0 | [3] 0 | [4] 0 | [5] 0 | [6] 0 | [7] 0 | [8] 0 | [9] 0 | [10] 0 | [11] 0 | [12] 0 | [13] 0 | [14] 0 | [15] 0

C[C@H]1CCC2(NC1)O[C@H]1C[C@H]3[C@@H]4CC[C@H]5C[C@@H](O[C@@H]6O[C@H](CO)[C@H](O[C@@H]7O[C@H](CO)[C@@H](O)[C@H](O[C@@H]8OC[C@@H](O)[C@H](O)[C@H]8O)[C@H]7O[C@@H]7O[C@H](CO)[C@@H](O)[C@H](O)[C@H]7O)[C@H](O)[C@H]6O)CC[C@]5(C)[C@H]4CC[C@]3(C)[C@H]1[C@@H]2C (stereo not given in full) [Tomatine]
inactive: [1] 0 | [2] 0 | [3] 0 | [4] 0 | [5] 0 | [6] 0 | [7] 0 | [8] 0 | [9] 0 | [10] 0 | [11] 0 | [12] 0 | [13] 0 | [14] 0 | [15] 0

C=CCC1(C(C)C#CCC)C(=O)NC(=O)N(C)C1=O (stereo not given) [methohexital]
inactive: [1] 0 | [2] 0 | [3] 0 | [4] 0 | [5] 0 | [6] 0 | [7] 0 | [8] 0 | [9] 0 | [10] 0 | [11] 0 | [12] 0 | [13] 0 | [14] 0 | [15] 0

CCN1C[C@]2(COC)CC[C@H](O)[C@@]34[C@@H]5C[C@H]6[C@H](OC(C)=O)[C@@H]5[C@](O)(C[C@@H]6OC)[C@H](C[C@H]23)[C@H]14 [Condelphine]
inactive: [1] 0 | [2] 0 | [3] 0 | [4] 0 | [5] 0 | [6] 0 | [7] 0 | [8] 0 | [9] 0 | [10] 0 | [11] 0 | [12] 0 | [13] 0 | [14] 0 | [15] 0

CCN1C[C@]2(COC)CC[C@H](O)[C@]34[C@@H]5C[C@H]6[C@H](OC)[C@@H]5[C@](O)(C[C@@H]6OC)[C@](O)([C@H]13)[C@@H](OC)[C@H]24 [Delsoline]
inactive: [1] 0 | [2] 0 | [3] 0 | [4] 0 | [5] 0 | [6] 0 | [7] 0 | [8] 0 | [9] 0 | [10] 0 | [11] 0 | [12] 0 | [13] 0 | [14] 0 | [15] 0

CC(C)CC(N(C)C)C1(c2ccc(Cl)cc2)CCC1 (stereo not given) [sibutramine]
inactive: [1] 0 | [2] 0 | [3] 0 | [4] 0 | [5] 0 | [6] 0 | [7] 0 | [8] 0 | [9] 0 | [10] 0 | [11] 0 | [12] 0 | [13] 0 | [14] 0 | [15] 0

COc1ccc(OC)c(C(O)C(C)N)c1 (stereo not given) [methoxamine]
inactive: [1] 0 | [2] 0 | [3] 0 | [4] 0 | [5] 0 | [6] 0 | [7] 0 | [8] 0 | [9] 0 | [10] 0 | [11] 0 | [12] 0 | [13] 0 | [14] 0 | [15] 0

N[C@@H]1C[C@H]1c1ccccc1 [Tranylcypromine hydrochloride]
inactive: [1] 0 | [2] 0 | [3] 0 | [4] 0 | [5] 0 | [6] 0 | [7] 0 | [8] 0 | [9] 0 | [10] 0 | [11] 0 | [12] 0 | [13] 0 | [14] 0 | [15] 0

CCOC(=O)C1(c2ccccc2)CCN(C)CC1 [meperidine]
inactive: [1] 0 | [2] 0 | [3] 0 | [4] 0 | [5] 0 | [6] 0 | [7] 0 | [8] 0 | [9] 0 | [10] 0 | [11] 0 | [12] 0 | [13] 0 | [14] 0 | [15] 0

c1cncc(C2CC3CCN2CC3)c1 (stereo not given) [RJR 2429 dihydrochloride]
inactive: [1] 0 | [2] 0 | [3] 0 | [4] 0 | [5] 0 | [6] 0 | [7] 0 | [8] 0 | [9] 0 | [10] 0 | [11] 0 | [12] 0 | [13] 0 | [14] 0 | [15] 0

CCN(C(C)=O)c1cccc(-c2ccnc3c(C#N)cnn23)c1 [zaleplon]
inactive: [1] 0 | [2] 0 | [3] 0 | [4] 0 | [5] 0 | [6] 0 | [7] 0 | [8] 0 | [9] 0 | [10] 0 | [11] 0 | [12] 0 | [13] 0 | [14] 0 | [15] 0

CNC(=O)Oc1ccc2c(c1)[C@]1(C)CCN(C)O[C@@H]1N2C [Geneserine]
inactive: [1] 0 | [2] 0 | [3] 0 | [4] 0 | [5] 0 | [6] 0 | [7] 0 | [8] 0 | [9] 0 | [10] 0 | [11] 0 | [12] 0 | [13] 0 | [14] 0 | [15] 0

CN1[C@@H]2CC(=O)C[C@H]1[C@H](O)C2 [6-Hydroxytropinone]
inactive: [1] 0 | [2] 0 | [3] 0 | [4] 0 | [5] 0 | [6] 0 | [7] 0 | [8] 0 | [9] 0 | [10] 0 | [11] 0 | [12] 0 | [13] 0 | [14] 0 | [15] 0
